Screening results (PubChem)
Only some compounds are listed: those with a hit (about 6.3% of all), similar ones and a draw of the others.
TIM10 inh – inhibits growth of TIM10 yeast strain; S. cerevisiae TIM10 strain growth, BacTiter-Glo luminescence, 24 h; 330,000 compounds, 1.4% hits; inhibition, % at 10 µM; AID 463195;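 active = inhibition of 40% or more at the single tested concentration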;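 note: wild-type TIM10 isogenic control strain grown at permissive 25 °C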
MPTP inh – permeability transition pore inhibition; inhibition, % at 10 µM; isolated mouse mitochondria, Ca2+ swelling absorbance, 30 min; 360,000 compounds, 1.4% hits; AID 602449;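 active = inhibition of 50% or more, scaled per plate between neutral and stimulator controls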;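 note: 0% = DMSO wells given calcium and 100% = 1 mM EGTA wells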
Mdm2 MdmX PPI – disrupts the human Mdm2-MdmX interaction; SaOS-2 split-luciferase Mdm2/MdmX complementation, luminescence; inhibition, % at 8 µM; 330,000 compounds, 3% hits; AID 485346;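 active = inhibition of at least 50% at 8 µM in the primary screen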
Target sequence (O15151 whole entry, looked up): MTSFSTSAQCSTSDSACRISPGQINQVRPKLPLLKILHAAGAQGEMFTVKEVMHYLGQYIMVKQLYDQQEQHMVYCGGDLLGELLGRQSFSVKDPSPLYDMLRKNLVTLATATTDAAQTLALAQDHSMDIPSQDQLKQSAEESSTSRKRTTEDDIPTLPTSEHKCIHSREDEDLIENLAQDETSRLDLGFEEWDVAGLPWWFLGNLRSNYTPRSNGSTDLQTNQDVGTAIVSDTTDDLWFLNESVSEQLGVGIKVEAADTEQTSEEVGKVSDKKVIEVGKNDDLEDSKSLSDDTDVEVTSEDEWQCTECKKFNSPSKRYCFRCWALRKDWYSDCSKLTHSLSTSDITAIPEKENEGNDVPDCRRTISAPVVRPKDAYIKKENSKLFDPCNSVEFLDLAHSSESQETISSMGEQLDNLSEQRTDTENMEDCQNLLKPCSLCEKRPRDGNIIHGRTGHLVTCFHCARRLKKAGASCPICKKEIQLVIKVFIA
Target sequence (Q00987 whole entry, looked up): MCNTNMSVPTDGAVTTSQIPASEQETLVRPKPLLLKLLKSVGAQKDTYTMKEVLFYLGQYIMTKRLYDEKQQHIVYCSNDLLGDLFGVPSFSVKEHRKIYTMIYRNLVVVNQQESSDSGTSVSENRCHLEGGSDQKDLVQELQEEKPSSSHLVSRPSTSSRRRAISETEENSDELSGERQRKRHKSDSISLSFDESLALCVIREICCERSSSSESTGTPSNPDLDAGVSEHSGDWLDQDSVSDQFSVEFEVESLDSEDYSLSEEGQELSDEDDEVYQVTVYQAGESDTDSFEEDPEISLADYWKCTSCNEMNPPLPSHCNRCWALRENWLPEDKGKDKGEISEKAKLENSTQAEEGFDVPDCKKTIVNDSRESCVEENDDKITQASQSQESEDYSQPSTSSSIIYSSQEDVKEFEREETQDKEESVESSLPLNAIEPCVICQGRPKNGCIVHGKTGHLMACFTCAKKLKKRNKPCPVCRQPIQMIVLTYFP
tim10-1 inh – inhibits growth of tim10-1 mutant yeast; AID 463190; S. cerevisiae tim10-1 ts strain growth, BacTiter-Glo, 24 h; inhibition, % at 20 µM; 330,000 compounds, 2.2% hits;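 active = inhibition of at least 40%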;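 note: mutant grown at 25 °C; 0% = DMSO wells with yeast and 100% = wells holding no yeast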
tim23-1 inh – inhibits growth of tim23-1 mutant yeast; inhibition, % at 20 µM; AID 463212; 330,000 compounds, 1.3% hits; S. cerevisiae tim23-1 growth, BacTiter-Glo luminescence, 24 h;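 active = growth inhibition of the mutant yeast at or above 50%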;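 note: temperature-sensitive mutant grown at 25 °C; plate controls were DMSO-treated mutant yeast for no effect and medium wells lacking yeast for full effect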
TIM10 conf – TIM10 yeast growth inhibition, confirmed. shares compounds with TIM10 inh. S. cerevisiae tim10 strain growth, BacTiter-Glo luminescence, 24 h. inhibition, % at 10 µM. 4,600 compounds, 63% hits;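 active = inhibition of yeast growth at or above a set limit in either of two replicates at 10 µM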;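 note: this counterscreen used the strain with wild-type TIM10; 0% = yeast with DMSO and 100% = medium wells lacking yeast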
tim23-1 conf – confirmation of tim23-1 mutant yeast growth inhibitors | shares compounds with tim23-1 inh | 4,400 compounds, 83% hits | AID 463218 | inhibition, % at 20 µM | S. cerevisiae tim23-1 growth, BacTiter-Glo luminescence, 24 h;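 active = inhibition above about 39% in either of two replicate wells at 20 µM, limit read from the data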;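 note: temperature-sensitive tim23-1 mutant grown at 25 °C; 0% = DMSO wells with yeast and 100% = medium wells without yeast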
Numbers without * were called inactive.

Screening COc1cccc(N/N=C/c2cccc(Br)c2O)c1 returned TIM10 inh 57*, MPTP inh 12, Mdm2 MdmX PPI -49, tim10-1 inh 23, tim23-1 inh 58*, TIM10 conf 36* and tim23-1 conf 69*.
`O=C(N/N=C/C(Br)=C\c1ccccc1)c1cccs1` gave TIM10 inh 44*, MPTP inh 6, Mdm2 MdmX PPI -111, tim10-1 inh -15, tim23-1 inh 71*, TIM10 conf 40* and tim23-1 conf 69*.
CCOC(=O)c1ccc(O)c(-n2cc3c(c2-c2ccccc2)c(=O)n(C)c(=O)n3C)c1 was read as MPTP inh -2.
Screening Cc1ccc(-n2[nH]c3c4c(ccc3c2=O)C(=O)c2ccccc2C4=O)cc1 returned TIM10 inh -3, MPTP inh 1, Mdm2 MdmX PPI 22, tim10-1 inh 1 and tim23-1 inh -9.
Cc1[nH]c(-c2ccc(F)cc2)cc1C(=O)N1CCN(c2ccc(Cl)cc2)CC1 was read as TIM10 inh 49*, MPTP inh 4, Mdm2 MdmX PPI 43, tim10-1 inh 36, tim23-1 inh 73*, TIM10 conf 42* and tim23-1 conf 54*.
For CC(C)(C)OC(=O)N1CCc2onc(-c3ccc(N)cc3)c2C1=O the results were MPTP inh 0.
`Cc1cccc(NC(=O)COc2ccc(Br)cc2/C=N/O)c1` gave TIM10 inh 56*, MPTP inh 5, Mdm2 MdmX PPI -174, tim10-1 inh 14, tim23-1 inh 50*, TIM10 conf 61* and tim23-1 conf 78*.
`Cc1cc(C)cc(NC(=S)NCc2ccc3c(c2)OCO3)c1` gave TIM10 inh 42*, MPTP inh 3, Mdm2 MdmX PPI 25, tim10-1 inh 11, tim23-1 inh -15 and TIM10 conf 16.
`O=C(NC(=S)NC1CCCCCC1)c1cncc(Br)c1` gave TIM10 inh 44*, MPTP inh 0, Mdm2 MdmX PPI -3, tim10-1 inh 34, tim23-1 inh 51*, TIM10 conf -1 and tim23-1 conf 42*.
CCOC(=O)Nc1cccc(NC(=O)c2ccccc2F)c1 was read as TIM10 inh 14, MPTP inh -2, Mdm2 MdmX PPI -22, tim10-1 inh -30, tim23-1 inh 55* and tim23-1 conf 63*.
`c1ccc2c(c1)c1ccccc1n1c(-c3ccc4c(c3)OCO4)nnc21` gave TIM10 inh 68*, MPTP inh 0, Mdm2 MdmX PPI 4, tim10-1 inh 37, tim23-1 inh 42 and TIM10 conf 8.
Cc1ccc(NC(=O)CC(=O)Nc2ccc(C)c(C)c2)cc1C was read as TIM10 inh -5, MPTP inh 2, Mdm2 MdmX PPI 13, tim10-1 inh -37 and tim23-1 inh 0.
`Cc1cccc(NC(=S)N/N=C(\c2ccccc2)C(C)C)c1` gave TIM10 inh 54*, MPTP inh 0, Mdm2 MdmX PPI 0, tim10-1 inh 39, tim23-1 inh 40 and TIM10 conf 40*.
For CC(C)(C)N1C(=O)c2ccccc2NC(=O)C1C(=O)Nc1ccc2c(c1)OCCO2 (stereo unspecified) the results were MPTP inh 1.
CCOC(=O)/C(=C\c1cn(C)c2ccccc12)[N+](=O)[O-] was read as TIM10 inh 25, MPTP inh 0, Mdm2 MdmX PPI -10, tim10-1 inh 27, tim23-1 inh 54* and tim23-1 conf 58*.
CCc1nc2c(OCc3cc(Cl)cc(Cl)c3)cccn2c1N(C=O)Cc1ccccc1 was read as MPTP inh 0.
Screening CC(=O)Nc1cccc(-c2csc(C(O)c3cccc(Cl)c3)n2)c1 (stereo unspecified) returned MPTP inh 0.
For O=C(Nc1ccc2c(c1)ncn2C1CCCCC1)c1ccco1 the results were TIM10 inh 66*, MPTP inh 0, Mdm2 MdmX PPI -38, tim10-1 inh 36, tim23-1 inh 51*, TIM10 conf 53* and tim23-1 conf 77*.
`Cc1cccc(OCc2nnc(SCC(=O)N3c4ccccc4CC3C)n2C)c1C` (stereo unspecified) gave TIM10 inh 44*, MPTP inh 0, Mdm2 MdmX PPI 14, tim10-1 inh 39, tim23-1 inh 54*, TIM10 conf -2 and tim23-1 conf 42*.
COC(=O)c1ccc(NC(=S)NC(=O)C2CCC2)cc1 was read as TIM10 inh 22, MPTP inh 1, Mdm2 MdmX PPI -1, tim10-1 inh 35 and tim23-1 inh 50.
Screening CC1(C(=O)NS(=O)(=O)c2cccc(OC(F)F)c2)CCN1C(=O)c1ccccc1CCc1ccccc1 (stereo unspecified) returned MPTP inh 2.
Screening O=C(Nc1ccc(Cl)cn1)c1ccc([N+](=O)[O-])o1 returned MPTP inh 1.
Screening CN1CCC(=NNC(=O)CN(c2ccc([N+](=O)[O-])cc2)S(=O)(=O)c2ccccc2)CC1 returned TIM10 inh 40*, MPTP inh 0, Mdm2 MdmX PPI 9, tim10-1 inh 9, tim23-1 inh 8 and TIM10 conf 31*.
For CCOC(=O)Nc1ccc2nc(N3CCCCCC3)sc2c1 the results were TIM10 inh 40*, MPTP inh 0, Mdm2 MdmX PPI 4, tim10-1 inh 36, tim23-1 inh 50*, TIM10 conf 40* and tim23-1 conf -29.
Screening O=C1c2ccccc2-c2nnc(-c3ccc(O)cc3)cc21 returned TIM10 inh 50*, MPTP inh 3, Mdm2 MdmX PPI -64, tim10-1 inh 27, tim23-1 inh 17 and TIM10 conf 31*.
Screening CCCCNC(=S)N/N=C/c1cc(C)ccc1C returned TIM10 inh 24, MPTP inh 1, Mdm2 MdmX PPI 15, tim10-1 inh 18, tim23-1 inh 53* and tim23-1 conf 42*.
Screening CCNC(=O)C1(C)CCN(C(=O)c2ccc(C(F)(F)F)cc2)C1 (stereo unspecified) returned MPTP inh 0.
`C=CCOc1cccn2c(N(C)C(=O)c3ccccc3F)c(CC)nc12` gave MPTP inh 0.
CC(=O)N1c2ccc(N=Cc3cc(Br)cc(Br)c3O)cc2CC1C (stereo unspecified) was read as TIM10 inh 73*, Mdm2 MdmX PPI 27, tim10-1 inh 35, tim23-1 inh 84*, TIM10 conf 28 and tim23-1 conf 87*.
`O/N=C/c1ccccc1OCc1ccc(Cl)cc1` gave TIM10 inh 42*, MPTP inh 6, Mdm2 MdmX PPI -13, tim10-1 inh 23, tim23-1 inh 52*, TIM10 conf -27 and tim23-1 conf 59*.
